Screening data (PubChem BioAssay)
Sampled rows, rich in hits. Any-hit rate of the full collection: about 3.7%.
TGFb inhibitor – inhibitors of TGF-b signaling; Potency, µM (titrated, usually from 46.1 µM), for the others: top-dose activity, negative = inhibition, actives largely listed as inhibitors; HepG2 CAGA-GFP TGF-b/SMAD3 reporter, GFP fluorescence, 18 h; TGF-beta stimulated, 500 pg/mL final; 410,000 compounds, 1.2% hits; AID 588855; also: % is scaled to controls: 0 for no effect and ±100 for the full control effect; nearly all actives have a fitted effect of over 65% in size
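Inhibition of TGF-beta-driven CAGA-GFP reporter expression in HEPG2 cells is measured by cellular GFP fluorescence after 18 h stimulation with 500 pg/mL recombinant TGF-beta in 1% FBS medium at 37 degrees C.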
ATXN2 expr inh – ATXN2 expression inhibition | HEK-293 ATXN2-luciferase reporter, luminescence, 24 h | Potency, µM (doses to about 57 µM), for inactives: at the top dose activity change, negative = inhibition, most hits filed as inhibitors | 360,000 compounds, 0.72% hits | AID 1745845; also: % is scaled to controls: 0 for no effect and ±100 for the full control effect; nearly all actives have a fitted effect of over 55% in size
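ATXN2-luciferase reporter cells (luciferase flanked by upstream and downstream ATXN2 gene portions) were treated 24 h at 37 °C with compounds at up to 57 uM. SteadyGlo luminescence gave expression; GF-AFC fluorescence gave viability.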
ATXN viability – viability counter-screen for ATXN expression inhibitors | S2 cells (HEK-293 line with an ATXN2-luciferase reporter) viability, CellTiter-Fluor protease fluorescence, 24 h | 400,000 compounds, 0.49% hits | Potency, µM (top dose mostly 56.7 µM), most hits filed as cytotoxic | AID 651635; also: nearly all actives have a fitted effect of over 40% in size
GLP-1R agonist – activates the human GLP-1 receptor. P43220. HEK293 GLP-1R CRE-luciferase, luminescence, 4-6 h; cells express a hypersensitive GLP-1R form. Potency, µM (titrated, usually from 45.6 µM), for the others: top-dose activation, usual class: activators. 380,000 compounds, 0.007% hits; also: % of control where 0% means no effect
Target sequence (P43220 whole entry, looked up): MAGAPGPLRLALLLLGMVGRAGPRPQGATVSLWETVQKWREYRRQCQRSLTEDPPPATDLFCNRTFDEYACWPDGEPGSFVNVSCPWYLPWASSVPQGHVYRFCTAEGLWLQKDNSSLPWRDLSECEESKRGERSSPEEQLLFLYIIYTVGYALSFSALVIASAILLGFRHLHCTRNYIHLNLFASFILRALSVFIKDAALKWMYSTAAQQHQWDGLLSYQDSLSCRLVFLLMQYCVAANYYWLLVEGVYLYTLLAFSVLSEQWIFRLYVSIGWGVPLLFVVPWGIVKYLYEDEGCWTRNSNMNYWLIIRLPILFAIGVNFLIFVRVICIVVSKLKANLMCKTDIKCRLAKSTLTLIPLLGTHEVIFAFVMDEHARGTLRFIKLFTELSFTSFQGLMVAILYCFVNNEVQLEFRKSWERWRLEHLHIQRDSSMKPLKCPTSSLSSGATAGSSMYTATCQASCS
HepG2 tox – HepG2 cytotoxicity, counter-screen for TGF-b inhibitors. HepG2 CAGA-GFP viability, ATP luminescence, 18 h. Potency, µM (titrated, usually from 46.1 µM), for the others: at the top dose activity change, negative = cytotoxicity, most hits filed as cytotoxic. AID 588856. 410,000 compounds, 0.76% hits
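CellTiter-Glo luminescence gave cytotoxicity after 18 hours at 37 degrees C. The cells were HepG2 CAGA-GFP in 1% FBS DMEM, stimulated with 500 pg/mL TGF-beta after compound addition. %Activity was normalised to no-cell wells (complete cell-killing) and DMSO (no toxicity), and curves were fitted and classified.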
GLP1R inv ag – GLP-1 receptor (human) inverse agonism. HEK293 GLP-1R CRE-luciferase, luminescence, 24 h; GLP-1R form is constitutively active. P43220. Potency, µM (highest dose often 38.3 µM), without a hit: top-dose activity change, negative = inhibition, usual class: inhibitors. 410,000 compounds, 1.6% hits; also: % is scaled to controls: 0 for no effect and ±100 for the full control effect; nearly all actives have a fitted effect of over 55% in size
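GLP-1R inverse agonism mode: basal reporter luminescence in engineered HEK293 cells measured after one day of compound exposure at 37 deg C, with a 12 min room-temperature detection step.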
Active calls of the source: *; i = inactive; u = inconclusive; x = no result shown; ! = not active in a repeat. Calls follow the shape of the dose curve; as a rule, active = well fitted curve in the direction sought with a large enough effect; inconclusive = small, poorly fitted or top-dose-only effect, or another doubt; inactive = no such curve, though single readings can be large; an effect the other way counts as inactive or inconclusive. Potency is read from the fitted curve at half-maximal effect.

SMILES | TGFb inhibitor | ATXN2 expr inh | ATXN viability | GLP-1R agonist | HepG2 tox | GLP1R inv ag
NC(Cc1ccc(C(F)(F)F)cc1)c1csc(Nc2cc(NCc3ccco3)ncn2)n1 (stereo not drawn) | u | 14µM* | 25µM* | -7% | 20µM* | u
Cc1ccc(-c2cn3c(n2)sc2cc(C(=O)NCCCN4CCCCC4)ccc23)cc1 | -88% | x | x | x | 10µM* | u
Cc1ccc(CNC(=O)CSc2nc3n[nH]c(C)c3c(=N)n2-c2ccccc2Cl)cc1 | u | x | x | x | -19% | 38%
CC(C)(C)n1nnnc1C(c1ccc(C(F)(F)F)cc1)N(Cc1ccccc1)Cc1ccco1 (stereo not drawn) | -7% | -5% | u | -8% | -13% | 5.6µM*
Cc1cccc(-n2c(Cc3ccccc3)nnc2SCc2nc(-c3cccs3)no2)c1 | 13µM* | u | u | x | -52% | u
CC1(Cc2ccc3c(c2)OCO3)C(=O)Nc2ccc(-c3cccc(C(F)(F)F)c3)cc21 (stereo not drawn) | u | u | u | -24% | 18µM* | u
O=Nc1c(O)n(Cc2ccc(Cl)c(Cl)c2)c2ccccc12 | 0% | u | u | 0% | 13µM* | u
CN1CCN(c2cc(-c3cc(O)c4ncccc4c3)ccn2)CC1 | u | 10µM* | u | 0% | -48% | x
CCOC(=O)N1CCC(N(CCN(C)C)C(=S)Nc2cc(Cl)cc(Cl)c2)CC1 | -4% | -2% | i | -1% | -1% | 3%
CC1=C(C(=O)OC2CCCCCCC2)C(c2cc3c(cc2Br)OCO3)CC(=O)N1 (stereo not drawn) | u | u | i | 3% | 16µM* | 0%
COC(=O)c1ccccc1C(=O)N1CCc2c(cnc(C)c2CNC(=O)c2ccccc2F)C1 | x | x | i | x | x | x
CCc1ccc(-n2c(=O)c3cccnc3n2CC(=O)N(CC)c2cccc(C)c2)cc1 | u | x | x | x | -98% | u
COC(=O)c1c(N)sc(C(=O)NCCc2ccccc2)c1C | 0% | 3.5µM* | i | -5% | -35% | u
COc1ccccc1NC(=S)NCCC(c1ccccc1)c1ccccc1 | 13µM* | x | i | -1% | -14% | u
O=C(NNC1=C(C(=O)C(F)(F)F)CCC1)c1ccc(Br)cc1 | 16µM* | u | u | 3% | 10µM* | -18%
CCn1cc2nc(SCC(=O)Nc3ccccc3F)n(Cc3ccc(C)cc3)c(=O)c2n1 | -27% | -13% | i | x | -14% | u
CN(c1ccc(OCC(=O)N2CCCCC2)cc1)S(=O)(=O)c1cccs1 | -8% | 11% | i | 3% | -4% | u
COc1ccc(OC)c(CNC(=O)c2cc(=O)[nH]c3ccc(S(=O)(=O)N4CCCCC4C)cc23)c1 (stereo not drawn) | 1% | x | x | x | -11% | -6%
CCCCn1cnc2c(=O)[nH]c(N)nc21 | 3% | x | x | x | -3% | x
COc1ccc2c(c1)CCc1c(C(=O)Nc3c(C)nn(Cc4ccccc4Cl)c3C)noc1-2 | u | u | i | x | -11% | 10µM*
CN(C(=O)Cc1ccccc1OC(=O)c1ccccc1)c1ccccc1I | -9% | x | x | x | 8% | x
N#C/C(=N\Nc1cccc([N+](=O)[O-])c1)C(=O)c1ccc(Br)cc1 | 6.3µM* | 9.5µM* | u | 1% | -39% | -13%
CC[C@@]1(c2cccc(C)c2)C(=O)N(C(=O)OC)N1C(=O)OC | -24% | 2% | i | -3% | -5% | 5%
CCn1c2ccccc2c2cc(NC(=O)COC(=O)C3CCC(=O)N3)ccc21 (stereo not drawn) | 5% | 18µM* | i | -9% | 2% | -16%
Cc1cc(C(=O)N2CCOc3ccc(CN4CCC(Oc5cccnc5)CC4)cc3C2)c(C)o1 | x | x | i | x | x | x
SMILES | TGFb inhibitor | ATXN2 expr inh | ATXN viability | GLP-1R agonist | HepG2 tox | GLP1R inv ag
Cc1ccc(-c2cccc(C3CC=CC4C3C(=O)N(Cc3ccccc3)C4c3cc(C)ccc3F)c2)cc1 (stereo not drawn) | -23% | 12% | i | -4% | -4% | 4.5µM*
N#Cc1ccc(NC(=O)Nc2ccc(Cl)cc2)cc1 | u | u | u | -22% | -36% | 6.3µM*
O=C(c1cccc(N2CCCC2=O)c1)N1CCC(Oc2cccc(CN3CCN(c4ccccn4)CC3)c2)CC1 | x | x | 14µM* | x | x | x
CCCCCCCCCCCCCCCCSCC(COC)COP(=O)([O-])OCC[N+](C)(C)C (stereo not drawn) | x | x | u | -2% | x | x
CCOc1cccc(CNc2ccc(O)cc2)c1OCc1ccccc1Cl | 13µM* | 11µM*! | 13µM*! | 6% | 16µM*! | u
C[C@@H]1CN([C@H](C)CO)C(=O)c2cccc(NC(=O)NC3CCCCC3)c2O[C@@H]1CN(C)C(=O)Nc1ccc(C(F)(F)F)cc1 | u | u | 22µM* | -3% | 18µM* | -2%
CC1(C)N=C(N)N=C(N)N1c1ccc(OCC(=O)N2CCOCC2)c(Cl)c1 | -5% | x | i | -1% | 0.1µM* | -20%
CC(C)(C)OC(=O)N1CCCC1C(=O)NC1COC2CC(n3ccc(=O)[nH]c3=O)OC12 (stereo not drawn) | -2% | x | x | x | 5% | x
Cc1ncc2c(c1CNS(=O)(=O)N(C)C)CCN(C(=O)/C=C/c1cccc(F)c1)C2 | x | x | i | x | x | x
COc1ccc(/C=N/NC(=O)c2nc(-c3ccccc3)n(-c3ccccc3)n2)c(O)c1 | 0% | 4µM* | i | -11% | -5% | u
COc1ccccc1CN1CCC(n2cc(C(=O)N3CCCCC3)nn2)CC1 | x | x | i | x | x | x
O=C(/C=C/Nc1ccccc1Br)c1ccccn1 | 1% | -82% | i | -22% | -73% | 2µM*
COc1cccc(/C=N/NC(=O)c2c(C)nc3ccc(Br)cn23)c1O | u | 0.63µM* | i | 9% | -19% | u
O=[N+]([O-])c1ccc2c(c1)/C(=C/c1ccc(C=S)cc1)C=C2 | -8% | x | x | x | -1% | x
CCOC(=O)c1ccc2ncc(-c3ccccc3)nc2c1 | 2% | 67% | i | 11% | 2.5µM* | 48%
N#CC1=C(SCC(=O)NC23CC4CC(CC(C4)C2)C3)NC(=O)C(C#N)C12CCCCC2 (stereo not drawn) | 11µM* | u | u | -7% | -26% | u
